The source of these data is PubChem BioAssay (EPA / NIEHS).

Results filed as inconclusive are left out. Activity calls are given as the source filed them. The calls were made as follows: active = hit-call score of the fitted dose curve at least 0.9, where 1 is the maximum; inconclusive = response in the unintended direction; inactive = score below 0.9.

For this test, the target named is human Colony Stimulating Factor 1 Receptor (CSF1R), CSF1R (gene 1436) (UniProt P07333). Nature of the test: NVS_ENZ_hCSF1R: NovaScreen (NVS) Enzymatic Assay for human Colony Stimulating Factor 1 Receptor (CSF1R) (AID 2283150). The procedure, abridged: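 Cell-free recombinant human CSF1R kinase with fluorescent substrate, product separated by electrophoretic mobility shift; read 1 h after dosing. Primary screen at 25 uM in duplicate, actives then in concentration-response up to 50 uM, relative to DMSO.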
Sequence of human Colony Stimulating Factor 1 Receptor (CSF1R), CSF1R (gene 1436) (P07333 whole entry, looked up): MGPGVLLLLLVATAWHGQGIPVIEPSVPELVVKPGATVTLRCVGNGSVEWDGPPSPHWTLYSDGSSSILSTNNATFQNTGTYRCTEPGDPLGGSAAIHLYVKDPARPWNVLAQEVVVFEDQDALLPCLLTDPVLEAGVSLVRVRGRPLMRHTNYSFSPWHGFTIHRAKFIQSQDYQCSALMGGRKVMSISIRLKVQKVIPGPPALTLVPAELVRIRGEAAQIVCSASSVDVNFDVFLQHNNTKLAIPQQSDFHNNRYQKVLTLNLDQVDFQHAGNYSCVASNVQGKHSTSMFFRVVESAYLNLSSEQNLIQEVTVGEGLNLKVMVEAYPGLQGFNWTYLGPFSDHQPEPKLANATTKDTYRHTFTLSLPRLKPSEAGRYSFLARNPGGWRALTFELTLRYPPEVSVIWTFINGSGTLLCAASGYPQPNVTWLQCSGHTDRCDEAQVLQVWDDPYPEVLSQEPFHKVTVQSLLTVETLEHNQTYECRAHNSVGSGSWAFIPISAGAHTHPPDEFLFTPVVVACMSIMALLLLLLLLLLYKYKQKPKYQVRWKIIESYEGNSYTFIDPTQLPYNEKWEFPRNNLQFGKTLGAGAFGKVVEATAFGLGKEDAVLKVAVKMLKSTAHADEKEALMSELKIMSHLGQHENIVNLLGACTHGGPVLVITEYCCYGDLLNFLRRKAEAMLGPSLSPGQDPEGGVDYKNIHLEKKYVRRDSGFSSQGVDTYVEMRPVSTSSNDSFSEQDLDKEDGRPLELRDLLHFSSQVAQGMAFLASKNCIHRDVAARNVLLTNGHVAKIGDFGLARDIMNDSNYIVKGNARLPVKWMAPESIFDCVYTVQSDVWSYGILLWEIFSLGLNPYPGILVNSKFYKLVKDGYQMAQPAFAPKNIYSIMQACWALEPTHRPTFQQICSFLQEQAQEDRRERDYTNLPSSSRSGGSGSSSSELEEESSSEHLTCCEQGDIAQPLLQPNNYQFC
`Cn1sc(Cl)cc1=O`: the compound was classed as inactive.

Regarding `CCCCCCCCc1ccc(O)cc1`, the result was inactive.

As to `ClC1(Cl)C2(Cl)C3(Cl)C4(Cl)C(Cl)(Cl)C5(Cl)C3(Cl)C1(Cl)C5(Cl)C24Cl` (stereo not drawn), the compound was classed as inactive.
